Molecular target: Pro-neuregulin-1, membrane-bound isoform (Homo sapiens) (UniProt Q02297)
Assay: NRG1 binders on small-molecule microarrays, primary screen, psychiatric disease protein project, biochemical, small-molecule microarray, fluorescence 635/667 (AID 1075);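 also: score combines 667 nm spot fluorescence with signal to noise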
Conditions: NRG1 binding, 635 nm fluorescence, higher = more signal

Chain of Pro-neuregulin-1, membrane-bound isoform (Homo sapiens) (Q02297 whole entry, looked up, canonical isoform): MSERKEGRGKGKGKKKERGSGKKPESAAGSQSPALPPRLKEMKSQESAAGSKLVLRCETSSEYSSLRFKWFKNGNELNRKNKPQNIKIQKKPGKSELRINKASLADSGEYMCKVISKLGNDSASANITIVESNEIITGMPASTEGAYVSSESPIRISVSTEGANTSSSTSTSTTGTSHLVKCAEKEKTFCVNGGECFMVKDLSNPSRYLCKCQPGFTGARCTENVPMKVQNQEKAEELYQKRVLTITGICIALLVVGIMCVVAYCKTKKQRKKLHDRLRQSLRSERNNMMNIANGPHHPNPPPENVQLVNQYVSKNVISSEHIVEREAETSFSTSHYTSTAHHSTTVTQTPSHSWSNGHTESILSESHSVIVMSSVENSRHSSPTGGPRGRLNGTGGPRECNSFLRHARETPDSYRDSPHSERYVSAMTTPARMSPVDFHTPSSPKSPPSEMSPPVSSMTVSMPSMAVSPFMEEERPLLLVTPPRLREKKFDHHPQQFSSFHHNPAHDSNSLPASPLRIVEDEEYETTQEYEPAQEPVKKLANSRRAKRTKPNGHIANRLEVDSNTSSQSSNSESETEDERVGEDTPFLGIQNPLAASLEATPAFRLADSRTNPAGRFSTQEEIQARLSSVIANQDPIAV

Row | Structure (SMILES) | composite z-score
1 | CO[C@@H]1COC(=O)CC=C[C@@H](C)[C@H](OC)COC(=O)CC=C[C@H]1C | -0.503
2 | O=C1O[C@H](c2ccccc2)[C@H](c2ccccc2)N2[C@H]1[C@@H](C(=O)Nc1nc3ccccc3s1)[C@]1(C(=O)Nc3ccc(C#CC4(O)CCCCCC4)cc31)[C@H]2c1ccc(O)cc1 | 1.8
3 | O=C1O[C@@H](c2ccccc2)[C@@H](c2ccccc2)N2[C@@H](c3ccccc3OCCO)[C@]3(C(=O)Nc4ccc(C#CC5=CCCCC5)cc43)[C@@H](C(=O)O)[C@H]12 | 0.391
4 | O=C1O[C@@H](c2ccccc2)[C@@H](c2ccccc2)N2[C@@H](c3ccc(O)cc3)[C@]3(C(=O)Nc4ccccc43)[C@@H](C(=O)N3CCN(c4ncccn4)CC3)[C@H]12 | 0.474
5 | C[N+](C)(C)CCCCNC(=O)[C@@H]1C[C@@H]2C(=O)N3CCC[C@H]3C(=O)N2[C@@H]1c1cccc(OCCO)c1 | 0.837
6 | C=CC[C@@]1(C(=O)N2CCOCC2)N=C(c2ccc(OCCCO)cc2)O[C@@H]1c1ccccc1 | 1.12
7 | CCC#CCN(Cc1ccccc1Br)[C@H](/C=C/c1ccccc1)[C@@H](O)Cc1ccccc1 | -0.0939
8 | O=C(NCc1ccccc1)c1ccc(Br)cc1[N+](=O)[O-] | 0.661
9 | CC(C)N1CC=CC23O[C@@H]4/C=C\CCCOC(=O)C4[C@H]2C(=O)N(CCCCCO)[C@@H]3C1=O (stereo not given in full) | 1.16
10 | O=C1OCC=C[C@H]2OC34C=CCN(Cc5ccccc5)C(=O)[C@H]3N(CCO)C(=O)[C@@H]4[C@@H]12 (stereo not given in full) | 2.05
11 | O=C1O[C@H](c2ccccc2)[C@H](c2ccccc2)N2[C@H]1[C@@H](C(=O)NC[C@H](O)c1ccccc1)[C@]1(C(=O)Nc3ccc(C#CC4=CCCCC4)cc31)[C@H]2c1ccc(OCCO)cc1 | 0.413
12 | COc1ccc(-c2ccccc2[C@@H]2N[C@H](C(=O)O)CC[C@H]2C)cc1 | -0.233
13 | CCOC(=O)C[C@H]1[C@H](OC(=O)c2cc3ccccc3oc2=O)[C@@H](NC(=O)C2CCCCC2)c2cc(OCCCO)ccc2N1C(=O)c1ccc2ccccc2n1 | 0.295
14 | NC(=O)NCC#Cc1ccc2c(c1)[C@]1(C(=O)N2)[C@H](C(=O)N2CCCCCCC2)[C@H]2C(=O)O[C@H](c3ccccc3)[C@H](c3ccccc3)N2[C@@H]1c1ccccc1OCCO | 1.92
15 | Cc1ccc(N2C(=O)c3ccccc3[C@@H](C(=O)NCc3ccccc3)[C@@H]2c2ccc(CO)cc2)nc1 | -0.161
16 | COC(=O)C(CC#Cc1ccc2c(c1)[C@]1(C(=O)N2)[C@H](C(=O)N2CCCCCCC2)[C@H]2C(=O)O[C@H](c3ccccc3)[C@H](c3ccccc3)N2[C@@H]1c1ccc(O)cc1)C(=O)OC | -0.712
17 | COc1ccc([Si](C)(C)[C@@H]2[C@@H](CCO)O[C@]3(C(=O)N(Cc4ccc(NC(=O)[C@H](C)O)cc4)c4ccccc43)[C@H]2C)cc1 | 1.05
18 | C=CCNC(=O)[C@@H]1[C@H]2C(=O)O[C@H](c3ccccc3)[C@H](c3ccccc3)N2[C@H](c2ccc(OCCO)cc2)[C@@]12C(=O)N(C(=O)OCCOC)c1ccc(C#CC3(O)CCCCCC3)cc12 | 0.508
19 | CC1CC/C=C\[C@H]2OC34C=CCN(Cn5nnc6ccccc65)C(=O)[C@H]3N(C(C)CO)C(=O)[C@@H]4C2C(=O)O1 (stereo not given in full) | 1.86
20 | COc1ccc([Si](C)(C)[C@H]2[C@H](CC(=O)N(CCO)Cc3ccccc3)O[C@@]3(C(=O)N(C)c4ccccc43)[C@@H]2C)cc1 | 0.67
21 | CO[C@H]1COC(=O)[C@H](CCSC)NC(=O)CC=C[C@@H](C)COC(=O)[C@@H](OCc2ccccc2)C=C[C@@H]1C | -0.37
22 | C=CCOC(=O)[C@@H]1[C@H]2C(=O)O[C@H](c3ccccc3)[C@H](c3ccccc3)N2[C@H](c2ccc(OCCOC(=O)[C@H]3C[C@H]4C(=O)N[C@@H](CCCCNC(C)=O)C(=O)N4[C@H]3c3ccc(O)cc3)cc2)[C@@]12C(=O)Nc1ccc(I)cc12 | 1.24
23 | O=[N+]([O-])c1ccc(C[n+]2ccc3ccc(O)cc3c2)o1 | 1.49
24 | COCCOC(=O)N1C(=O)[C@@]2(c3cc(C#CC4=CCCCC4)ccc31)[C@H](C(=O)NC[C@H](O)c1ccccc1)[C@H]1C(=O)O[C@H](c3ccccc3)[C@H](c3ccccc3)N1[C@@H]2c1ccccc1OCCO | 0.616
25 | CCOC(=O)C1=CC[C@@H](c2ccc(-c3ccc(OCc4ccccc4)cc3)c(OC)c2)N(S(=O)(=O)c2ccc(C)cc2)[C@H]1c1ccccc1 | 1.36
